PubChem BioAssay (NCI)
About 79,000 compounds went through this panel and 15% of them were active in at least one assay; those are over-represented in the sample as a whole. Unmarked numbers belong to inactive results. The source made the active and inactive calls. Cut-off read from the data, not from the text of the source: active = growth inhibition above about 70%; inactive = the rest.

experiment: NCI Yeast Anticancer Drug Screen. Data for the mgt1 strain (AID 153); conditions: S. cerevisiae mgt1 mutant growth inhibition; at 11.0 µM; active compounds read high
Method in brief: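 Compounds were applied to mgt1 mutant yeast, and growth was then compared against vehicle-treated control cultures to give percent inhibition.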

Structure (SMILES)	growth inhibition
c1ccc(-c2cc(C3CO3)c3ccccc3n2)cc1 (configuration not stated)	1%
S=C1C(=Nc2ccccc2)N(c2ccccc2)/C(=N\c2ccccn2)N1c1ccccc1	36%
CCC(OC(C)=O)C1CC(C(C)C)CCC1C (configuration not stated)	0%
CC(C)=CCc1c2c(c(O)c3c(=O)c(-c4ccc(O)c(O)c4)coc13)C=CC(C)(C)O2	94% (active)
O=C(NC(N1CCN(c2cc3c(cc2F)c(=O)c(C(=O)O)cn3C2CC2)CC1)(C(F)(F)F)C(F)(F)F)c1ccccc1	-2%
Fc1cc(F)c(F)c(S)c1F	-56%
COc1ccc2cc3c4cc5c(cc4cc[n+]3cc2c1OC)OCO5	62%
CCCCCCCCNCCCCCCCC	97% (active)
Nc1cc(Cl)ccc1Nc1ccccc1	-10%
O=C(/C(=C/c1ccc(O)cc1)c1ccccc1)c1ccccc1	51%
O=Cc1ccccc1C=O	20%
C1=CCN([B-](c2ccccc2)[C+]2CCCCC2)C=C1	0%
CC/C(=C(\c1ccccc1)c1ccc(OCC[N+](C)(C)C)cc1)c1ccccc1	99% (active)
O=S(=O)(c1cccc(C(F)(F)F)c1)N1c2ccccc2-n2cccc2C1c1cccnc1 (configuration not stated)	78% (active)
Nc1ccc2c(c1)C(=O)c1c(F)cccc1-2	1%
CN(C)/C(=N/C(=S)Nc1ccccc1)SCc1ccccc1	4%
CCN(CC)C(=S)N/N=C(\C)c1ccccc1O	71% (active)
CC(C)OC(=O)NNc1cc(Cl)ccc1Cl	19%
CC(C)CCC[C@@H](C)[C@H]1CC[C@H]2[C@@H]3CC[C@H]4C[C@H](N)CC[C@]4(C)[C@H]3CC[C@]12C	-2%
O=C1c2ccccc2-c2ccc(N=Cc3ccccc3)cc21	-5%

same assay, conditions: S. cerevisiae mgt1 mutant growth inhibition; at 33.0 µM; active compounds read high

Structure (SMILES)	growth inhibition
COc1ccc2nc3cccc([N+](=O)[O-])c3c(NCCNCCN(C)C)c2c1	-3%
Cc1cccc(/C=N/NC(=S)NC2CCCCC2)n1	20%
COC(=O)C(=O)c1c(-c2ccc(Cl)c(Cl)c2)[nH]c2[nH]n(-c3ccccc3)c(=O)c2c1=O	68%
c1ccc([P+](CCN2Cc3ccccc3C2)(c2ccccc2)c2ccccc2)cc1	48%
Cc1cc(C)c2[s+]snc2c1	12%
CC(C)(Br)C(=O)/C=C/c1ccccc1	7%
Cc1ccc(S(=O)(=O)NC(=O)C2C(=O)CC3(CCCCC3)CC2=O)cc1	80% (active)
NC(=S)N1N=C2c3ccccc3CC[C@H]2[C@@H]1c1ccc(Cl)cc1	29%
O=[N+]([O-])/C=C/c1cc2ccc3ccccc3c2[nH]1	95% (active)
O=C1C(=C2CCCC2)CCC1CN1CCCCC1 (configuration not stated)	54%
OC(CC(O)(C(F)(F)F)C(F)(F)F)c1ccc(C(O)CC(O)(C(F)(F)F)C(F)(F)F)cc1 (configuration not stated)	99% (active)
COc1cc2c(cc1OC)[C@@H](Nc1ccc(C#N)cc1)C1COC(=O)[C@@H]1C2c1cc(OC)c(O)c(OC)c1 (some centres not stated)	20%
O=c1cccccc1[O-].O=c1cccccc1[O-].O=c1cccccc1[O-].[Eu+3]	97% (active)
O=C1c2ccccc2C(=O)c2sc(Nc3ccccc3Cl)nc21	99% (active)
NC(CCCCCCCCCCCCC(N)C(=O)c1ccccc1)C(=O)c1ccccc1 (configuration not stated)	39%
CC1=C(C)C(=O)C2=C(OCCO2)C1=O	3%
c1ccc(-c2cc(C3CO3)c3ccccc3n2)cc1 (configuration not stated)	69%
S=C1C(=Nc2ccccc2)N(c2ccccc2)/C(=N\c2ccccn2)N1c1ccccc1	99% (active)
CCC(OC(C)=O)C1CC(C(C)C)CCC1C (configuration not stated)	5%
CC(C)=CCc1c2c(c(O)c3c(=O)c(-c4ccc(O)c(O)c4)coc13)C=CC(C)(C)O2	92% (active)
O=C(NC(N1CCN(c2cc3c(cc2F)c(=O)c(C(=O)O)cn3C2CC2)CC1)(C(F)(F)F)C(F)(F)F)c1ccccc1	6%
Fc1cc(F)c(F)c(S)c1F	48%
COc1ccc2cc3c4cc5c(cc4cc[n+]3cc2c1OC)OCO5	89% (active)
CCCCCCCCNCCCCCCCC	100% (active)
Nc1cc(Cl)ccc1Nc1ccccc1	-1%
O=C(/C(=C/c1ccc(O)cc1)c1ccccc1)c1ccccc1	99% (active)
O=Cc1ccccc1C=O	36%
